High-throughput results: PubChem, several laboratories
The list is not random: actives were taken first. Their share in the collection is about 4%.
BoNT A protease = inhibitors of Botulinum neurotoxin A light chain protease | multiplex microsphere protease substrate cleavage, flow cytometry | inhibition, % at 10 µM | 360,000 tested, 0.17% active; note: plate controls were buffer without enzyme for full effect and enzyme alone for no effect
MazF activator = MazEF (E. coli) toxin RNase activation. P0AE70. FAM/BHQ RNA-DNA oligo cleavage fluorescence, 5 h. activation, % at 20 µM. 350,000 tested, 0.32% active. AID 504720; in the data active = activation above about 50%
BoNT-F LC inh = blocks Botulinum neurotoxin F light chain protease | inhibition, % at 10 µM | Multiplex microsphere protease cleavage assay, flow cytometry | 360,000 tested, 0.22% active | AID 588497; in the data active = inhibition above about 35%, passing the limit was not always enough; inconclusive = no clear call, values can overlap the other calls; note: plate controls were buffer without enzyme for full effect and enzyme alone for no effect
Bead autofluor = compound fluorescence in toxin protease inhibitor counterscreen; fluorescence intensity (no concentration beside the values); compound autofluorescence counterscreen, microsphere flow cytometry; active compounds read high; 360,000 tested, 3.1% active; AID 624483; in the data active = fluorescence intensity above about 16000; inconclusive = no clear call, values can overlap the other calls
DUSP3 inh = blocks human VHR1 dual specificity phosphatase. inhibition, % at 13.3 µM. 290,000 tested, 0.52% active. AID 1654. P51452. recombinant VHR phosphatase, pNPP absorbance; in the data active = inhibition above about 50%
Anthrax LF inh2 = anthrax lethal factor protease inhibition. P15917. multiplex microsphere protease cleavage assay, LF. inhibition, % at 10 µM. 360,000 tested, 0.12% active. AID 588501; note: plate controls were buffer without enzyme for full effect and enzyme alone for no effect
Target sequence (P15917 whole entry, looked up): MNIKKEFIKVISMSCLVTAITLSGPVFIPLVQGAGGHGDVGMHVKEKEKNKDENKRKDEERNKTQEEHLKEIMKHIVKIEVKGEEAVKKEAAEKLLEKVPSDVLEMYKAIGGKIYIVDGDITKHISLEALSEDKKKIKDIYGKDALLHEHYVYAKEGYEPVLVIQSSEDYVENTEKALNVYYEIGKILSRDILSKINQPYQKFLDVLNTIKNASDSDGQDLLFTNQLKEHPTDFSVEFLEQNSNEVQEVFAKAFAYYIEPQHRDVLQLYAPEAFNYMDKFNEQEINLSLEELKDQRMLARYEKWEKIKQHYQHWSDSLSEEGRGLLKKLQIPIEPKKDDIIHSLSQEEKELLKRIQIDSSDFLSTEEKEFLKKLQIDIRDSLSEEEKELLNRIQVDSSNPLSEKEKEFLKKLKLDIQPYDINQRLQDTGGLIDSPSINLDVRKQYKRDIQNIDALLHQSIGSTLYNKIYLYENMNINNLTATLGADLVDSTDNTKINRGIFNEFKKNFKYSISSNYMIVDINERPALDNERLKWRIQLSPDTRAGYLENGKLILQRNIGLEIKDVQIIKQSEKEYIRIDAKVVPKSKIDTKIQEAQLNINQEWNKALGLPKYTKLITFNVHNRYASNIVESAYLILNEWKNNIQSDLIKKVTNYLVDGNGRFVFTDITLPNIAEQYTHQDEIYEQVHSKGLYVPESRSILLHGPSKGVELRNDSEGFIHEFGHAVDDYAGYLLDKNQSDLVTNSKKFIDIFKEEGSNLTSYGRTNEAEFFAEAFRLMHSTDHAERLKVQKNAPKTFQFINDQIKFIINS
* hit, by the source's call; ? = inconclusive; . = not tested or not shown. Cut-off read from the data, not from the text of the source, unless noted: active = inhibition above about 30%; inconclusive = no clear call, values can overlap the other calls; inactive = below that.

SMILES	BoNT A protease	MazF activator	BoNT-F LC inh	Bead autofluor	DUSP3 inh	Anthrax LF inh2
COc1ccc(N2CCN(C(=O)CCCOc3cc(=O)n(C)c4ccccc34)CC2)cc1	-1.0	1.7	-4.3	23028*	24.9	-3.9
CC(C)(C)NC(=O)NC(=O)CN1CCN(S(=O)(=O)c2ccccc2)CC1	-12.6	3.0	-58.1	16805*	0.8	-10.2
CCOC(=O)Cn1c(CN(Cc2ccccc2)Cc2ccccc2)nc2c1c(=O)n(C)c(=O)n2C	2.6	-3.5	4.3	20766*	39.2	-9.1
CC(C)CC(=O)N1CCN(Cc2ccccc2Cl)CC1	-2.5	4.7	5.3	3660	13.9	1.6
Cc1nc2ccc(C(=O)Nc3cccc(NS(C)(=O)=O)c3)cn2c1N(C)C(=O)CCc1ccccc1	-0.2	.	-3.2	2996	.	-7.5
COc1ccc(C(c2c(NC(=O)c3ccco3)sc(C)c2C)N2CCOCC2)cc1OC (stereo not drawn)	-2.0	-6.0	?	?	.	2.5
O=C(c1ccc([N+](=O)[O-])cc1)N(c1ccccn1)c1ccccn1	-0.1	5.1	-0.9	4454	9.1	-3.9
O=C(CNC(=O)c1ccc(Br)o1)OCc1ccc(Br)cc1	0.2	-3.8	-10.1	4399	.	4.0
O=C(Nc1nnc(-c2ccccc2F)s1)C1CCN(S(=O)(=O)c2ccc(Cl)cc2)CC1	0.3	-13.5	-1.9	2096	8.4	0.1
CCOC(=O)CNC(=O)CSc1nc2ncc(Br)cc2[nH]1	0.1	6.2	-8.7	4903	0.8	0.9
CCOC(=O)CC[C@H](NC(=O)Cn1cnc2c(NCc3ccccc3)ncnc21)C(=O)OCC	-0.4	0.8	-2.8	2881	.	-6.3
N#Cc1ccccc1NC(=O)CNc1ccccc1N1CCCCC1	?	-4.5	-3.5	22615*	-0.2	-4.1
c1coc(CN(Cc2ccco2)c2ncnc3c2oc2ccccc23)c1	1.0	-2.8	-1.3	19845*	24.7	-2.6
O=C(Cc1nc(-c2ccc([N+](=O)[O-])cc2)cs1)Nc1ccccc1	2.5	-4.2	0.9	21221*	-4.2	-5.4
Cc1nn(CCC#N)c(NC(=O)c2ccc(Cl)cc2Cl)c1P(=O)(Nc1ccc([N+](=O)[O-])cc1)N1CCOCC1 (stereo not drawn)	1.2	2.5	2.7	16178*	17.5	-0.1
Cn1c(=O)[nH]c(=O)c2c1nc(N1CCc3ccccc3C1)n2CCSc1nc2ccccc2s1	-0.5	-45.8	-0.9	16749*	13.4	-1.8
COc1ccc(Cl)cc1NC(=O)NC(C)c1ccncc1 (stereo not drawn)	-2.4	-0.9	-4.0	17204*	1.4	0.1
CCN(CC(=O)Nc1ccccc1C(F)(F)F)CC(=O)NC1CC1	-0.7	-0.6	17.8	4189	.	-0.4
COc1cc(C(=O)NC2=NCCS2)ccc1OCc1c(C)noc1C	?	4.1	-5.8	20499*	20.8	0.1
O=C(Nc1ccc(S(=O)(=O)NCC2CCCO2)cc1)c1ccccc1 (stereo not drawn)	-0.9	3.9	6.1	2654	-5.0	-0.3
Cc1cccc2cc3c(N)c(C#N)sc3nc12	5.6	92.3*	-7.8	9810	7.6	-4.6
CCOC(=O)c1sc(NC(=O)CSc2nnc(-c3ccc(OC)cc3)n2CCOC)nc1C	1.0	-3.6	-1.3	22333*	-13.2	-3.2
COc1ccc(NC(=O)C2(C)CCN2CCc2ccccc2)cc1OC (stereo not drawn)	0.0	.	2.8	3834	.	2.0
Cc1cccc(N(C)c2ncnc3onc(-c4ccc(F)cc4)c23)c1C	-0.3	7.8	1.2	4175	8.9	-4.0
O=C(c1ccc(S(=O)(=O)NCc2ccco2)cc1)N1CCCC1	1.3	4.3	6.2	3446	-11.4	0.0
COc1ccc(CCN2CC34C=CC(O3)C(C(=O)NCc3ccccc3Cl)C4C2=O)cc1OC (stereo not drawn)	-0.5	-6.1	-6.5	3126	18.6	-2.5
CCc1cc2c(SCC(=O)O)ncnc2s1	?	0.7	-14.1	18901*	3.5	-1.7
Cc1cc(NC(=O)c2cc(C)on2)no1	0.3	-3.1	-3.1	23413*	-12.1	-0.5
COc1ccc2oc(C(=O)OCC(=O)Nc3cc(S(=O)(=O)N4CCOCC4)ccc3C)c(C)c2c1	0.5	61.0*	-7.0	?	.	3.1
NC(=O)c1nn(-c2ccc(Oc3ccccc3)cc2)c(=O)cc1O	-1.1	-7.1	-3.8	4640	20.2	-12.0
